Laboratory results as given in ChEMBL document CHEMBL1157539, “Thousands of chemical starting points for antimalarial lead identification” (Nature, 2010).

These compounds were tested on Plasmodium falciparum (assay: GSK_TCMDC: Inhibition of Plasmodium falciparum Dd2 in whole red blood cells, using parasite LDH activity as an index of growth. Test compounds present at 2uM).
Assay type: functional
`CSc1ccc(NC(=O)Nc2cc(C)nc3ccccc23)cc1` gave an Inhibition of 23%. For `N.Nc1nc2c(ncn2COC2COP(=O)(O)OC2)c(=O)[nH]1` (centres undefined), the Inhibition was 54%. For `COc1c(C2CCN(CCCCNC(=O)C=Cc3cc4cc(Cl)ccc4o3)CC2)ccc2c1CCCC2`, the Inhibition was 19%. `COCCn1c(-c2nc(-c3ccc(F)cc3)cnc2N)nc2ccccc21` was tested, and the Inhibition was 98%. For `O=C(Nc1ccc(Cl)cc1)c1ccc(CN2CCCN(Cc3cccc(F)c3)CC2)cc1.O=C(O)C(F)(F)F`, the Inhibition was 8%. For `CC(=O)C=C1CC(=O)N(C[C@@H](O)[C@H]2O[C@@H]3OC(C)(C)O[C@@H]3[C@H]2O)c2ccccc2N1`, the Inhibition was 2%. `COc1cc(C)c(NC(=O)c2cccc3c(=O)c(C)c(-c4ccccc4)oc23)cc1OC` gave an Inhibition of 32%. In the case of `CCCCCCNC(=N)c1ccc(OCCCCCOc2ccc(C(=N)NCCCCCC)cc2)cc1.Cl`, the Inhibition is reported as 98%. `O=c1cc(NCCCNCc2[nH]c3cc(Cl)cc(Cl)c3c2Cn2cccn2)[nH]c2ccccc12` showed an Inhibition of 2%. `Cc1ccc(CN2CCN(c3cc4c(cc3Cl)CCN4C(=O)Cc3ccc(Cl)c(NC(=O)Nc4cccc(C#N)c4)c3)CC2)cc1` gave an Inhibition of 29%. In the case of `Cc1cccc2nc(-c3ccc(-c4ccc(NC(=O)Nc5cccc(C#N)c5)cc4)s3)[nH]c12`, the Inhibition is reported as 100%. Work on `Cc1ccccc1C1CCN(C2CCC(NC(=O)c3cc4cc(Cl)ccc4o3)CC2)CC1` (centres undefined) yielded an Inhibition of 30%. In the case of `O=C(c1cccc(-c2cccc(-c3nc4cc(C(F)(F)F)ccc4[nH]3)c2)c1)N1CCCCC1CN1CCC(O)C1` (centres undefined), the Inhibition is reported as 100%. In the case of `NC1CCN(c2nc(NCCc3ccc(O)cc3)nc(NCc3ccccc3-c3ccc(C(F)(F)F)cc3)n2)CC1.O=C(O)C(F)(F)F`, the Inhibition is reported as 72%. `O=C(/C=C/c1ccc(Cl)c(Cl)c1)NCCCCCCN1CCCN(C(=O)Nc2cc(Cl)cc(Cl)c2)CC1` gave an Inhibition of 2%. `Cc1cc(N[C@@H](Cc2ccccc2)C(=O)NCc2cccc(F)c2)nc(NCCCOC(C)C)n1.O=C(O)C(F)(F)F` was tested, and the Inhibition was 94%. Work on `CC(NC(C)c1cccc(Cl)c1)C(=O)Nc1cc(C(F)(F)F)ccc1N1CCOCC1` (centres undefined) yielded an Inhibition of 33%. In the case of `Cc1cc(C(=O)CN2C(=O)NC3(CCOc4ccccc43)C2=O)c(C)n1Cc1ccc(F)cc1` (centres undefined), the Inhibition is reported as 84%. In the case of `COc1ccc(C(C(=O)NC2CCN(C[C@H](O)c3ccnc4ccc(OC)cc34)CC2)N2CCN(c3ccc(Cl)c(Cl)c3)CC2)cc1` (some centres undefined), the Inhibition is reported as 79%. `CN(C)CCOc1cc(NC(=O)Nc2ccc3c(c2)CCCC3=O)ccc1I` gave an Inhibition of 31%. `O=C(Nc1ccccc1)N(Cc1ccc(-c2ccc(CNC3CCCC3)cc2)cc1)C1CCN(Cc2ccccc2)CC1.O=C(O)C(F)(F)F` gave an Inhibition of 61%. `Cl.N=C(N)c1ccc(NN=Cc2ccc(Oc3ccc(C(=N)N)cc3)cc2)cc1` showed an Inhibition of 100%. `O=C(C=Cc1ccc(Cl)c(Cl)c1)NCCCCCN1CCC(CCCNS(=O)(=O)c2ccc(Br)cc2)CC1` gave an Inhibition of 25%. `CCCc1ccc(NC(=O)c2ccc(CN3CCCN(Cc4ccc(OC)cc4)CC3)cc2)cc1.O=C(O)C(F)(F)F` showed an Inhibition of 0%. `CC(C)(C)c1ccc(NC(=O)c2cccc(CN3CCCN(Cc4ccsc4)CC3)c2)cc1.O=C(O)C(F)(F)F` showed an Inhibition of 3%. `CCn1c(=O)c(C(=O)Nc2cc(Cl)c(OC)cc2OC)nc2ccccc21` gave an Inhibition of 84%. For `CC(=O)Nc1ccc(OCCCN(Cc2ccccc2OC(F)(F)F)c2ccc(C(F)(F)F)c(C#N)c2)c(Cl)c1`, the Inhibition was 80%. With `Cl.NC1=NC(c2ccccc2)N(OCc2ccccc2)C(N)=N1` (centres undefined) the Inhibition was 21%. Compound `O=C(Nc1cccc(C(F)(F)F)c1)c1cccc(S(=O)(=O)NCC2CCN(CC3CCCCC3)CC2)c1.O=C(O)C(F)(F)F` has an Inhibition of 5%. With `Cc1cc(N(C)CCN(C)C)nc(Nc2ccc(Br)cc2)n1` the Inhibition was 23%. `O=C(NC1CCC(N2CCCC(OCc3ccccc3)C2)CC1)c1cc2ccccc2[nH]1` (centres undefined) showed an Inhibition of 11%. `CCOc1cc(C)ccc1C1CCN(CCCCNC(=O)c2ccc(NC(=O)c3cc(Cl)cc(Cl)c3)cc2)CC1` showed an Inhibition of 78%. Work on `Cc1cc(N2CCC(NS(=O)(=O)c3cccc4cccnc34)CC2)nc(Nc2cccc(C#N)c2)n1.O=C(O)C(F)(F)F` yielded an Inhibition of 87%. With `Cl.N#Cc1ccc2c(c1)CN(CCC1CCC(NC(=O)c3cc4cnccc4[nH]3)CC1)CC2` (centres undefined) the Inhibition was 28%. `O=C(NCc1ccccc1)NC1CCN(c2ccnc3cc(Cl)ccc23)C1.O=C(O)C(F)(F)F` (centres undefined) showed an Inhibition of 99%. With `CC(C)(C)c1ccc(CN2CCC(NC(=O)c3ccc(-c4ccccc4F)s3)CC2)cc1.O=C(O)C(F)(F)F` the Inhibition was 37%. `Cc1[nH]c(C)c(-c2ccc(-c3ccccc3F)nc2)c(=O)c1Br` was tested, and the Inhibition was 97%. `COc1ccc(C(=O)C2CC2CN(C)CCC(O)c2ccc(Cl)c(Cl)c2)cc1` (centres undefined) was tested, and the Inhibition was 86%. In the case of `COc1ccc(CNCc2ccsc2)cc1-c1ccc(S(=O)(=O)NCCN2CCCC2)s1.O=C(O)C(F)(F)F`, the Inhibition is reported as 34%.
